Values joined by “and” are separate entries in the source; they are usually repeats but may differ in a detail not shown here. Equal values may be shown once. About 83,000 compounds went through this panel and 20% of them were active in at least one assay; those are over-represented in the sample as a whole.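 Results are percent growth after 48 hours of single-concentration exposure. 100 means growth as in untreated cells, lower positive values show inhibition; negative values down to -100 show cell death.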 Active and inactive are the calls of the source. How the source made its calls: active means growth percent below 10; inactive means the rest.

Growth data for eight molecules are collected here from PubChem BioAssay (NCI).

Some test systems named below: NCI-H23 lung; NCI-H226 lung; NCI-H322M lung; HOP-62 NSCLC; NCI-H460 lung; HOP-92 NSCLC; NCI-H522 lung; 786-0 renal; COLO 205 colon; DU-145 prostate; K-562 leukemia; MALME-3M melanoma; MDA-MB-231 breast; RXF 393 renal; SF-268 CNS; SF-295 CNS; SF-539 CNS; UACC-257 melanoma; M14 melanoma; A549/ATCC NSCLC.
Common to all, as to assay: NCI-60 one-dose screen, 48 h (100 = growth as untreated, 0 = no growth, -100 = all killed)
What all share (settings): 10 µM unless noted

For the molecule `O=C(Nc1ccc([N+](=O)[O-])cc1Cl)c1cc(Cl)ccc1O`, the growth with NCI-H23 lung was -37.1% (active) and -43.6% (active); with NCI-H226 lung, -11.4% (active) and -4.59% (active); with NCI-H322M lung it was -0.032% (active) and -21.1% (active); with HOP-62 NSCLC, 4.95% (active) and 9.98% (active); in the assay with NCI-H460 lung, 0.171% (active) and -3.23% (active); in the assay with HOP-92 NSCLC it was -24.7% (active) and -11.7% (active). Also, the growth was -34.6% (active) and -12.1% (active) in the assay on NCI-H522 lung; -34.7% (active) and -36.2% (active) in the assay on 786-0 renal; -65.9% (active) and -43.8% (active) in the assay on COLO 205 colon; 3.92% (active) and 17.7% (inactive) in the assay with DU-145 prostate; 3.36% (active) and 12.4% (inactive) in the assay with K-562 leukemia; -8.09% (active) and -27.3% (active) in the assay with MALME-3M melanoma. Besides, the growth with MDA-MB-231 breast is -43.3% (active) and -31.2% (active); in the assay with RXF 393 renal, -27.4% (active) and -21.6% (active); with SF-268 CNS it was 5.52% (active) and 16.4% (inactive); in the assay on SF-295 CNS it was -56.8% (active) and -57.8% (active); with SF-539 CNS it was -16.5% (active) and 4.67% (active); in the assay with UACC-257 melanoma it was -34.2% (active) and 3.09% (active). Also, the growth with M14 melanoma is -24.1% (active) and -34.4% (active).
For `CN(C)c1ccc(C(=C2C=CC(=[N+](C)C)C=C2)c2ccccc2Cl)cc1`, the growth in the assay on NCI-H23 lung was -52.2% (active) and -82.2% (active); in the assay with NCI-H226 lung it was -41.3% (active) and -56.5% (active); with NCI-H322M lung, -7.26% (active) and 10.3% (inactive); in the assay with HOP-62 NSCLC it was -43.7% (active) and -94.3% (active); in the assay with NCI-H460 lung, -60.8% (active) and -49.7% (active); in the assay on HOP-92 NSCLC it was -78.2% (active) and -72% (active). The growth in the assay on NCI-H522 lung was -57.4% (active) and -56.5% (active); in the assay with 786-0 renal it was -88.2% (active) and -100% (active); with COLO 205 colon, -89.1% (active) and -90% (active); in the assay with DU-145 prostate, -97% (active); in the assay on K-562 leukemia, 7.59% (active); with MALME-3M melanoma, -56.3% (active) and -46.1% (active). The growth is -36.9% (active) and -66.9% (active) in the assay with MDA-MB-231 breast; -84.3% (active) in the assay on RXF 393 renal; -84.1% (active) in the assay on SF-268 CNS; -30.4% (active) and -25.8% (active) with SF-295 CNS; -58.9% (active) and -92.1% (active) with SF-539 CNS; -77.7% (active) in the assay with UACC-257 melanoma. The growth in the assay on M14 melanoma is -62.8% (active) and -95.3% (active).
As to `Oc1c(CN2CCCCC2)ccc2cccnc12`, the growth in the assay on NCI-H23 lung was 79% (inactive) and 80.2% (inactive); in the assay on NCI-H226 lung, 63.8% (inactive) and 33.7% (inactive); in the assay on NCI-H322M lung, 36.5% (inactive) and 32.4% (inactive); with HOP-62 NSCLC it was 52.1% (inactive) and 41.1% (inactive); in the assay on NCI-H460 lung it was 21.1% (inactive) and 10.5% (inactive); in the assay on NCI-H522 lung, -3.86% (active) and 16.2% (inactive). For the same molecule, the growth in the assay with A549/ATCC NSCLC was 43.6% (inactive) and 36% (inactive); with 786-0 renal, 11% (inactive) and 42.4% (inactive); in the assay on COLO 205 colon it was 66.7% (inactive) and 80.4% (inactive); in the assay with DU-145 prostate, 67.9% (inactive) and 53.7% (inactive); with K-562 leukemia, 28.8% (inactive) and 30.6% (inactive); with MALME-3M melanoma it was 88.1% (inactive) and 82.5% (inactive). Besides, the growth in the assay with MDA-MB-231 breast is 53.2% (inactive) and 46.9% (inactive); in the assay with RXF 393 renal it was 85.1% (inactive) and 3.68% (active); in the assay on SF-268 CNS it was 69.3% (inactive) and 47.6% (inactive); in the assay on SF-295 CNS, 37.1% (inactive); with SF-539 CNS, 74.7% (inactive) and 57% (inactive); in the assay with UACC-257 melanoma, 77.1% (inactive) and 71.6% (inactive). Moreover, the growth in the assay on M14 melanoma is 20.7% (inactive) and 32.6% (inactive).
Turning to `COc1ccc2cc3[n+](cc2c1OC)CCc1cc2c(cc1-3)OCO2`, the growth was 43.4% (inactive) and 50.4% (inactive) in the assay on NCI-H23 lung; 73.8% (inactive) and 79.5% (inactive) in the assay on NCI-H226 lung; 96% (inactive) and 99.4% (inactive) in the assay on NCI-H322M lung; 75.9% (inactive) and 88.9% (inactive) in the assay with NCI-H460 lung; 76.1% (inactive) and 20.6% (inactive) in the assay with HOP-92 NSCLC; 68.7% (inactive) and 53% (inactive) in the assay with NCI-H522 lung. Besides, the growth is 75.1% (inactive) and 59.4% (inactive) in the assay with A549/ATCC NSCLC; 73.5% (inactive) and 66.9% (inactive) with 786-0 renal; 59.5% (inactive) and 68.4% (inactive) in the assay on COLO 205 colon; 92.5% (inactive) and 78.4% (inactive) with DU-145 prostate; 41.1% (inactive) and 40% (inactive) in the assay on K-562 leukemia; 31.6% (inactive) and 42% (inactive) in the assay with MALME-3M melanoma. Further, the growth was 81.7% (inactive) and 87.5% (inactive) with MDA-MB-231 breast; 89.1% (inactive) and 60.9% (inactive) with RXF 393 renal; 42.9% (inactive) and 40.7% (inactive) in the assay with SF-268 CNS; 19.3% (inactive) and 45.1% (inactive) in the assay on SF-295 CNS; 68.6% (inactive) and 82.9% (inactive) in the assay with SF-539 CNS; 48.1% (inactive) and 88.5% (inactive) with UACC-257 melanoma. Further, the growth in the assay on M14 melanoma was 83.2% (inactive) and 110% (inactive).
As to `CCC(C)C1(C2CCCC2)NC(=O)NC1=O` (centres undefined), the growth in the assay with NCI-H23 lung is 103% (inactive) and 101% (inactive); in the assay on NCI-H226 lung, 113% (inactive) and 108% (inactive); with NCI-H322M lung it was 99.1% (inactive) and 115% (inactive); in the assay with HOP-62 NSCLC, 98.6% (inactive) and 102% (inactive); in the assay on NCI-H460 lung it was 117% (inactive) and 107% (inactive); with HOP-92 NSCLC, 92.1% (inactive). The growth was 77.2% (inactive) and 105% (inactive) in the assay on NCI-H522 lung; 104% (inactive) and 108% (inactive) in the assay with 786-0 renal; 102% (inactive) and 116% (inactive) with COLO 205 colon; 121% (inactive) in the assay with DU-145 prostate; 99.3% (inactive) with K-562 leukemia; 114% (inactive) with MALME-3M melanoma. In addition, the growth is 101% (inactive) and 94.3% (inactive) in the assay with MDA-MB-231 breast; 106% (inactive) and 127% (inactive) with RXF 393 renal; 103% (inactive) and 107% (inactive) with SF-268 CNS; 117% (inactive) and 93.9% (inactive) in the assay on SF-295 CNS; 104% (inactive) and 96.6% (inactive) with SF-539 CNS; 94.9% (inactive) and 101% (inactive) with UACC-257 melanoma. In addition, the growth with M14 melanoma was 98.4% (inactive) and 106% (inactive).
As for `O=C(O)CSCc1nc2ccccc2[nH]1`, the growth in the assay with NCI-H23 lung is 95.7% (inactive); with NCI-H226 lung, 106% (inactive); with NCI-H322M lung, 117% (inactive); in the assay with HOP-62 NSCLC, 120% (inactive); in the assay on NCI-H460 lung it was 105% (inactive); in the assay on NCI-H522 lung, 104% (inactive). Moreover, the growth in the assay with 786-0 renal was 103% (inactive); with DU-145 prostate, 111% (inactive); in the assay with MALME-3M melanoma it was 127% (inactive); in the assay with MDA-MB-231 breast, 98.4% (inactive); with RXF 393 renal, 112% (inactive); with SF-268 CNS, 99.2% (inactive). Moreover, the growth in the assay on SF-295 CNS was 112% (inactive); in the assay with SF-539 CNS, 103% (inactive); in the assay on UACC-257 melanoma, 111% (inactive); in the assay with M14 melanoma, 97.4% (inactive).
Consider `CN1CCN(C2CCN(C(=O)Nc3cc(Oc4ccc(NC(=O)C5(C(=O)Nc6ccc(F)cc6)CC5)c(F)c4)ccn3)CC2)CC1`, for which the growth was -44.6% (active) and 73.4% (inactive) in the assay with NCI-H23 lung; -4.95% (active) and 76.4% (inactive) with NCI-H226 lung; -27.6% (active) and 94% (inactive) with NCI-H322M lung; -68.7% (active) and 110% (inactive) with HOP-62 NSCLC; -50.4% (active) and 77.2% (inactive) in the assay on NCI-H460 lung; -43.2% (active) and 68.1% (inactive) in the assay on HOP-92 NSCLC. The growth was -66.2% (active) and 80.8% (inactive) in the assay on NCI-H522 lung; -72.9% (active) and 110% (inactive) in the assay with 786-0 renal; -78.3% (active) and 85.6% (inactive) in the assay on COLO 205 colon; 8.48% (active) and 69.1% (inactive) in the assay with DU-145 prostate; 0.176% (active) and 37.1% (inactive) with K-562 leukemia; -86.6% (active) and 60.2% (inactive) in the assay with MALME-3M melanoma. In addition, the growth was -65.7% (active) and 68.3% (inactive) with MDA-MB-231 breast; -91.7% (active) and 86.4% (inactive) with RXF 393 renal; -22.5% (active) and 90.8% (inactive) in the assay on SF-268 CNS; -87.8% (active) and 50.8% (inactive) with SF-295 CNS; -96.4% (active) and 58.7% (inactive) with SF-539 CNS; -91.6% (active) and 95.8% (inactive) in the assay on UACC-257 melanoma. In the assay on M14 melanoma, the growth was -77.3% (active) and 57% (inactive).
As for `CCCCOc1cc(C(=O)NCCN(CC)CC)c2ccccc2n1`, the growth with NCI-H23 lung was 88.7% (inactive) and 106% (inactive); in the assay with NCI-H226 lung, 94.5% (inactive) and 105% (inactive); in the assay with NCI-H322M lung it was 100% (inactive) and 94.7% (inactive); with HOP-62 NSCLC it was 99.4% (inactive) and 102% (inactive); with NCI-H460 lung, 110% (inactive) and 103% (inactive); in the assay with HOP-92 NSCLC, 45.8% (inactive) and 51.7% (inactive). The growth with NCI-H522 lung was 103% (inactive); in the assay on 786-0 renal, 90.6% (inactive) and 99.9% (inactive); in the assay on COLO 205 colon, 89.6% (inactive) and 93.1% (inactive); with DU-145 prostate, 109% (inactive) and 106% (inactive); with K-562 leukemia, 92.4% (inactive) and 104% (inactive); with MALME-3M melanoma, 93% (inactive) and 106% (inactive). The growth is 86.5% (inactive) and 96.9% (inactive) with MDA-MB-231 breast; 80.7% (inactive) and 94% (inactive) in the assay on RXF 393 renal; 103% (inactive) and 101% (inactive) in the assay with SF-268 CNS; 92.5% (inactive) and 97.5% (inactive) in the assay with SF-295 CNS; 95.2% (inactive) and 106% (inactive) in the assay on SF-539 CNS; 62.2% (inactive) in the assay with UACC-257 melanoma. Further, the growth with M14 melanoma is 93.8% (inactive) and 105% (inactive).
